Structures are written as SMILES. “And” between values parts separate entries of the source, which are not always exact repeats. Identical values can stand only once. The campaign covered roughly 16,000 compounds. About 5,800 (36%) were called active. Not shown: some 23% with an inconclusive outcome. The call rests on the fitted dose curve; in most records, active means well fitted curve in the direction sought with a large enough effect; inconclusive means small, poorly fitted or top-dose-only effect, or effect the other way; inactive means no such curve, though single readings can be large or run the other way. The list shows a part of the results. Some compounds were tested as several samples or in several runs, with calls that do not always agree.

What is called AC50 is the concentration giving half of the maximal activity seen.
On the % scale 0 is the no-effect control and ±100 the full control effect.

The assay deals with Cytochrome P450 2C19 (Homo sapiens) (UniProt P33261). The assay can be described thus: Cytochrome panel assay with activity outcomes. The conditions noted are these: recombinant CYP, pro-luciferin dealkylation, luminescence, p450-cyp2c19; series mostly up to 57.1 µM.
Chain of Cytochrome P450 2C19 (Homo sapiens) (P33261 whole entry, looked up): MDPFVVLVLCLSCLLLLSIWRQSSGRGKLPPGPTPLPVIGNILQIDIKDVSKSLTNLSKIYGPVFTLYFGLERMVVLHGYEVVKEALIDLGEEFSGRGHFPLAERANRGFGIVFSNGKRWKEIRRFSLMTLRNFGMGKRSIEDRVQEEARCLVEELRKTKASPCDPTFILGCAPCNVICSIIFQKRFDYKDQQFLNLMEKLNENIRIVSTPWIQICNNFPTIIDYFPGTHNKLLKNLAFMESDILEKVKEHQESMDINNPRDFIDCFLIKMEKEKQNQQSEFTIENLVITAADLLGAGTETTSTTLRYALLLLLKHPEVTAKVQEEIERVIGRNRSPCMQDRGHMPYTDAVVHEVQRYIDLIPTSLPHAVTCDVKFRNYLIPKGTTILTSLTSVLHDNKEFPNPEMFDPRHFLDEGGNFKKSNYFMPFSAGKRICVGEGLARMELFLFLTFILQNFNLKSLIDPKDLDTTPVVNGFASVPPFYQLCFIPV
As for `C[C@@H](C(=O)O)c1ccc(-c2ccccc2)c(F)c1`, the AC50 result was “inactive and 631 nM (active)”.

With `NC1(C(=O)O)CC(C(=O)O)C1` (stereo unspecified), the AC50 result was “inactive”.

Turning to `CC(C/C=N/NC(=O)COc1cc(Cl)ccc1Cl)c1ccccc1` (stereo unspecified), the AC50 was 0.447 µM (active).

Turning to `C[C@@H](C(=O)NCCc1c[nH]c2ccccc12)[C@@H]1C[C@@]1(C)[C@@H](NC(=O)OCc1ccccc1)c1ccccc1`, the AC50 was 0.794 µM (active).

As for `CCSc1nnc(NC(=O)CSc2nc3c(cc2C#N)CCCC3)s1`, the AC50 was 2.82 µM (active).

As to `FC(F)(F)c1nnc2c(Sc3ccccc3)nc3ccc(Cl)cc3n12`, the AC50 is 1.41 µM (active).

On to `COc1ccc(N2CCN(C(=N)/C(C(C)=O)=C(\C)O)CC2)cc1`, for which the AC50 result is “inactive”.

For `O=C(CSc1nnc(-c2ccccc2)n1-c1ccccc1)c1cccs1`, the AC50 is 0.631 µM (active).

With `O=C(O)C[C@H](Cc1ccccc1Cl)C(=O)O`, the activity, negative = inhibition was 14.2% [at 11.4 µM] (inactive).

Turning to `CCC(CC)C(=O)Nc1cccc(/C(C)=N/NC(=O)c2c(Br)cnn2C)c1`, the AC50 entry was “inactive”.

With `COc1cc(CNCc2cccs2)ccc1OCC(=O)NC(C)(C)C`, the half-maximal activity concentration (AC50) was 14.1 µM (active).

As to `Cn1c(=O)c2[nH]c(/N=N\N3CCN(CCO)CC3)nc2n(C)c1=O`, the activity, negative = inhibition is 7.88% [at 11.4 µM] (inactive).

Take `Cc1ccc(NCC(=O)N/N=C\c2ccc([N+](=O)[O-])o2)cc1`: the AC50 is 8.91 µM (active).

For `CN1CCN(CCCNC(=O)C2CCN(c3nnc(-n4cccc4)s3)CC2)CC1`, the AC50 result was “inactive”.

With `CSc1cccc(NC(=O)OC2CCCCCCCCCCC2)c1`, the activity, negative = inhibition was -41.3% [at 11.4 µM] (inactive).

For `O=CN1CCN(C[C@H](O)CN2CCCCC2)CC1`, the activity, negative = inhibition is 10.2% [at 11.4 µM] (inactive).

As to `CC(C)NC[C@@H](O)COc1ccc(CCOCC2CC2)cc1`, the AC50 entry is “inactive”.

In the case of `CCN(CC)c1ccc(/C=C/c2nc3ccccc3s2)cc1`, the AC50 was 2 µM (active).

For the molecule `c1cc(CN2CCCCC2)cc(OCCCNc2nc3ccccc3s2)c1`, the AC50 result was “inactive”.

For `CCc1c(C)sc(NC(=O)OC)c1C(N)=O`, the AC50 entry is “inactive”.

Regarding `Cn1cccc1C(=O)N1CCC2(CC1)CCN(c1ccncc1)CC2`, the AC50 result is “inactive”.

In the case of `COc1cnc(SCc2ccc(Cl)cc2)nc1Cl`, the AC50 is 1.58 µM (active).

Consider `CC(=O)OC[C@@H]1O[C@H](CCO/N=C(\C)CCN2CCc3nc(-c4ccccc4)c(-c4ccccc4)cc3C2)C=C[C@@H]1OC(C)=O`, for which the activity, negative = inhibition is -28.2% [at 11.4 µM] (inactive).

For `Cc1c(NCc2cc(Cl)ccc2O)c(=O)n(-c2ccccc2)n1C`, the AC50 is 5.62 µM (active).

Consider `CN1CCCC2(CCN(C(=O)c3cnccn3)CC2)C1`, for which the AC50 result was “inactive”.

Regarding `O=C(NC1CCCc2ccccc21)c1ccc(=O)[nH]c1` (stereo unspecified), the AC50 entry is “inactive”.

With `CCn1c(=N)c(S(=O)(=O)c2ccc(F)cc2)cc2c(=O)n3ccccc3nc21`, the AC50 was 8.91 µM (active).

Take `COc1ccc2[nH]cc(CCNc3nc(-c4ccccc4OC)nc4ccccc34)c2c1`: the AC50 is 5.01 µM (active).

Turning to `CCSC(=N)N`, the AC50 entry is “inactive”.

As for `Cc1ccc(NC(=O)C2C3CCCC2C3c2ccccc2)cc1C` (stereo unspecified), the AC50 entry is “inactive”.

As for `CN(CCc1ccccn1)c1ccc2c(c1)C(=O)c1ccccc1-2`, the AC50 is 2.51 µM (active).

On to `O=c1onc(-c2cccs2)n1Cc1ccccc1`, for which the AC50 was 1 µM (active).

Consider `Cc1ccc2nc(-c3ccc(NC(=O)c4ccc(N)cc4)c(S(=O)(=O)O)c3)sc2c1`, for which the activity, negative = inhibition was 0.214% [at 11.4 µM] (inactive).

In the case of `COc1ncc2nc(-c3cccs3)c(=O)n(CCC#N)c2n1`, the AC50 result was “inactive”.

For `COc1ccccc1C/C(N)=N/OC(=O)c1ccc(C)c([N+](=O)[O-])c1`, the AC50 was 8.91 µM (active).

`Cc1cccc([C@@H]2CN(C)CCc3c2cc(O)c(O)c3Cl)c1`: the AC50 result is “inactive”.

Regarding `COCC(=O)N1CCC2(CC1)CN(C(=O)Nc1ccc(OC)cc1)C2`, the AC50 result was “inactive”.

For the molecule `COc1ccc(Sc2ccc(NC(=O)c3ccccc3Cl)cc2C#N)cc1`, the AC50 is 2.82 µM (active).

Consider `Cc1nc(Sc2ccccc2)c(C#N)cc1-c1ccccc1`, for which the AC50 is 0.631 µM (active).

As to `CCC(=O)Nc1ccc(C(=O)CSc2nnc(-c3ccc(O)cc3)n2CC2CCCO2)cc1OC` (stereo unspecified), the AC50 entry is “inactive”.

Take `Cc1ccc(C(=O)Nc2ccc(Cc3ccncc3)cc2)cc1[N+](=O)[O-]`: the AC50 was 1.12 µM (active).

As for `Cc1cccc(Nc2ccccc2C(=O)O)c1C`, the AC50 result was “inactive”.

For the molecule `CC[C@@]12CCCN3CCc4c(n(c5ccccc45)[C@](O)(C(=O)OC)C1)[C@H]32`, the AC50 entry is “inactive”.

`CN(C)C(=O)c1ccc(-c2cncnc2NCCc2cnc[nH]2)cc1`: the AC50 is 10 µM (active).

In the case of `CC(C)Cn1c(=O)n(C)c(=O)c2[nH]cnc21`, the AC50 entry is “inactive”.

Regarding `CNC(=O)c1c(I)c(C(=O)NCC(=O)Nc2c(I)c(C(=O)O)c(I)c(C(=O)NCCO)c2I)c(I)c(N(C)C(C)=O)c1I`, the activity, negative = inhibition is -35.8% [at 25.6 µM] (inactive).

In the case of `COc1ccc(Nc2nc(N)nc(CSc3n[nH]c(-c4ccccc4)n3)n2)cc1`, the AC50 was 10 µM (active).

Take `CCCCN(C)C(=O)c1coc(=O)c2ccccc12`: the AC50 result was “inactive”.

For `CC(=O)Nc1cccc(C(=O)OC(C(=O)c2ccc(C)c(C)c2)c2ccccc2)c1` (stereo unspecified), the AC50 is 3.98 µM (active).

Regarding `COc1cccc(Cn2c(=O)c(-c3cccc(C#N)c3)nc3cnc(Nc4ccccc4)nc32)c1`, the AC50 result was “inactive”.

In the case of `FC(F)(F)c1ccccc1-c1nc(NCc2cccs2)c2ccccc2n1`, the AC50 is 7.94 µM (active).

In the case of `CC(=O)c1cc(C#N)c(Oc2cccc(C(F)(F)F)c2)nc1C`, the AC50 is 11.2 µM (active).

In the case of `CC(=O)Nc1c(I)c(C(=O)N[C@H]2[C@@H](O)[C@H](O)[C@H](CO)O[C@@H]2O)c(I)c(N(C)C(C)=O)c1I`, the activity, negative = inhibition was 12.2% [at 25.6 µM] (inactive).

For the molecule `Cn1c(=O)c2c(ncn2CC(COCc2ccccc2Cl)OCc2ccccc2Cl)n(C)c1=O` (stereo unspecified), the AC50 is 8.91 µM (active).

For `CCn1c(SC)nnc1C1CCN(S(=O)(=O)c2ccc(OC)cc2)CC1`, the AC50 entry was “inactive”.

For the molecule `Cc1ccc(OCC(=O)N/N=C\c2c(C)n(C)c3ccccc23)c([N+](=O)[O-])c1`, the AC50 is 8.91 µM (active).

As to `CC1CCN(C(NC(=O)c2ccco2)C(=O)c2ccccc2)CC1` (stereo unspecified), the AC50 was 2 µM (active).

Turning to `COCC(=O)N1CCC2(CCCN(C(=O)Nc3ccccc3)C2)CC1`, the AC50 entry was “inactive”.

As to `Cc1cc(NC(=O)CCC(=O)N(CC2CCCO2)C(C(=O)NC2CCCC2)c2cccnc2)no1` (stereo unspecified), the AC50 entry is “inactive”.

As to `O=C(CSc1nc2ccccc2c(=O)n1Cc1ccccc1)NCc1ccco1`, the AC50 is 0.708 µM (active).

For `O=C(CNC(=O)c1ccco1)OC(C(=O)c1ccccc1)c1ccccc1` (stereo unspecified), the AC50 is 5.62 µM (active).

Turning to `COc1ccccc1C(c1nnnn1C(C)(C)C)N1CCCc2ccccc21` (stereo unspecified), the AC50 is 4.47 µM (active).

Turning to `N[C@@H](Cc1cccc([N+](=O)[O-])c1)C(=O)O`, the activity, negative = inhibition is -6.46% [at 11.4 µM] (inactive).

`CN(CCO)Cc1ncccc1O`: the activity, negative = inhibition is 42.9% [at 11.4 µM] (inactive).

As to `O=C(c1cccc(F)c1)N1CCC2(CCCN(Cc3ccccc3)C2)CC1`, the AC50 entry was “inactive”.

Turning to `O=C(CSc1nc2ccccc2o1)N1c2ccccc2Sc2ccc(Cl)cc21`, the AC50 is 2.51 µM (active).

As to `CC(=O)Oc1ccc(C(c2ccc(OC(C)=O)cc2)c2ccccn2)cc1`, the activity, negative = inhibition is -19.5% [at 25.6 µM] (inactive).

For the molecule `C[N+]1(CCOc2ccc([N+](=O)[O-])cc2)CCOCC1`, the AC50 result is “inactive”.

Turning to `CCc1nnc(NC(=O)C2Cc3ccccc3CN2S(=O)(=O)c2ccc(C)cc2)s1` (stereo unspecified), the AC50 was 0.631 µM (active).

On to `CN(C)S(=O)(=O)Oc1cccc(C(=O)Nc2ccc(Cl)c(Cl)c2)c1`, for which the AC50 is 3.98 µM (active).

Consider `Cc1cnn(-c2cc(N/N=C/c3ccccc3F)ncn2)c1`, for which the AC50 result is “inactive”.

Take `CCCC/C=C/C(NC(=O)c1ccc(-c2ccccc2)cc1)c1ccccc1` (stereo unspecified): the AC50 result was “inactive”.

Turning to `Cc1cccc2sc(NC(=O)C3c4ccccc4Oc4ccccc43)nc12`, the AC50 was 2.51 µM (active).

For the molecule `C=CCSc1nc2c(sc3nc(C)cc(C)c32)c(=O)[nH]1`, the AC50 is 6.31 µM (active).

Take `C[N+]1(C)CCc2cc3c(cc2[C@@H]1[C@@H]1C(=O)Oc2c1ccc1c2OCO1)OCO3`: the AC50 entry was “inactive”.

As for `Fc1ccc(CN(C2=NCCN2)c2c(Cl)cccc2Cl)cc1`, the AC50 entry is “inactive”.

Regarding `CCOc1cc(CNc2ccc(OC)cc2)cc(Br)c1OCC(=O)NC(C)(C)C`, the AC50 was 5.62 µM (active).

Regarding `CCC/C=C(\CCC)C(NS(=O)(=O)c1ccc(Cl)cc1)c1ccccc1` (stereo unspecified), the AC50 was 0.398 µM (active).

For the molecule `COc1ccc(Br)cc1C(=O)Nc1ccc(Cc2ccncc2)cc1`, the AC50 is 0.794 µM (active).

`CCCCNN`: the activity, negative = inhibition was -44.3% [at 11.4 µM] (inactive).

With `Cc1ccc(OCCCn2c(=O)sc3ccccc32)cc1`, the AC50 is 0.708 µM (active).

Regarding `COCOc1ccc(Br)cc1C(=O)[C@H]1O[C@H]1c1cccc(OC)c1`, the AC50 was 0.0631 µM (active).

For `COc1ncc2nc(-c3ccc(Cl)cc3)c(=O)n(C)c2n1`, the AC50 result is “inactive”.

`COC(=O)C1=C(C)OC(N)=C(C#N)C1C1CCCCC1` (stereo unspecified): the AC50 was 0.562 µM (active).

For the molecule `COc1cc2c(cc1OC)C(C(=O)N1CCN(c3ccccn3)CC1)C(c1cccs1)N(C)C2=O` (stereo unspecified), the AC50 entry was “inactive”.

Turning to `Cc1ccccc1-c1nc(N2CCNCC2)c2ccccc2n1`, the AC50 entry is “inactive”.

As for `COc1cc(OC)cc(C(=O)Nc2ccccc2C(=O)N2CCCC2)c1`, the AC50 was 28.2 µM (active).

On to `O=C(c1cc(C(F)(F)F)cc(C(F)(F)F)c1)N1CCC2(CC1)CN(c1ccncc1)C2`, for which the AC50 entry is “inactive”.

On to `COc1ccc(NC(=O)CSc2nncn2C)c([N+](=O)[O-])c1`, for which the concentration at half-maximal activity (AC50) is 31.6 µM (active).

`CCOC(=O)N1CCN(S(=O)(=O)c2ccc3[nH]cc(C(=O)O)c(=O)c3c2)CC1`: the AC50 entry was “inactive”.

For `CC(N)=NCc1cccc(CN)c1`, the AC50 entry is “inactive”.

For `CCn1c(CCNC(=O)c2ccccc2Cl)n[nH]c1=S`, the AC50 result is “inactive”.

Take `O=C(N/N=C/c1c[nH]c2ccccc12)c1ccn(Cc2ccc(Cl)cc2Cl)n1`: the AC50 was 2 µM (active).

In the case of `N#C/C(=C\c1ccc(O)c(O)c1)C(=O)NCCc1ccccc1`, the AC50 result was “inactive”.

As to `Cc1ccccc1[C@@H](OCCN(C)C)c1ccccc1`, the AC50 result is “inactive”.

Regarding `CN(C)N1C(N)=C(C#N)C(c2cccnc2)C2=C1CC(C)(C)CC2=O` (stereo unspecified), the AC50 result was “inactive”.

The values are drawn from PubChem BioAssay AID1851 (National Center for Advancing Translational Sciences (NCATS), 2009).
